Bioassay records deposited in PubChem by National Center for Advancing Translational Sciences (NCATS).
Most compounds without a hit are left out; they make up all but 3.4% or so of the library.
VDR inh = blocks the human vitamin D receptor; hit rate 0.93% among 400,000; P11473; Potency, µM, inactives show max response, negative = inhibition, actives largely listed as inhibitors; AID 504847; VDR-SRC2-3 peptide fluorescence polarization, 2 h; further: on the % scale 0 is the no-effect control and ±100 the full control effect
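Compounds are added to VDR with labelled SRC2-3 coactivator peptide and held 2 h at room temperature. Inhibition of the VDR–peptide interaction is then read as a change in fluorescence polarization.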
GLS inhibitor = glutaminase GLS (human) inhibition; AID 624170; hit rate 0.21% among 410,000; Potency, µM (highest dose often 45.5 µM), for the others: at the highest dose activity change, negative = inhibition, usual class: inhibitors; O94925; GLS enzymatic activity, qHTS titration; further: on the % scale 0 is the no-effect control and ±100 the full control effect
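Human kidney-isoform GLS in 45 mM KH2PO4 pH 8.2, 0.02% Tween-20, with compound, started with 1mM L-Glutamine (added stock). Glutamate oxidase/HRP/Amplex red coupled fluorescence read at start and after 30 min at RT.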
GCN5L2 inh = blocks human GCN5L2 histone acetyltransferase; hit rate 0.21% among 390,000; GCN5L2 HAT assay, ThioGlo1 CoA-SH fluorescence; Potency, µM (doses to about 58.9 µM), without a hit: at the highest dose activity change, negative = inhibition, most hits filed as inhibitors; Q92830; further: on the % scale 0 is the no-effect control and ±100 the full control effect
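Preincubate 20nM GCN5L2 with compound 15 min, RT → add 50uM ThioGlo1 + 75uM H3(1-25) + 70uM acetyl-CoA → read fluorescence 0 and 20 min. Primary qHTS; fluorescent artifacts likely.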
PLK1 PBD block = blocks phosphopeptide binding to human PLK1 polo-box domain. Plk1 PBD binding of FITC phosphopeptide, fluorescence polarization. Potency, µM, for inactives: max response, negative = inhibition, most hits filed as inhibitors. hit rate 2.8% among 360,000; further: series mostly up to about 57 µM; on the % scale 0 is the no-effect control and ±100 the full control effect; nearly all actives have a fitted effect of over 65% in size
Target sequence (P53350 whole entry, looked up, the tested form may be a part): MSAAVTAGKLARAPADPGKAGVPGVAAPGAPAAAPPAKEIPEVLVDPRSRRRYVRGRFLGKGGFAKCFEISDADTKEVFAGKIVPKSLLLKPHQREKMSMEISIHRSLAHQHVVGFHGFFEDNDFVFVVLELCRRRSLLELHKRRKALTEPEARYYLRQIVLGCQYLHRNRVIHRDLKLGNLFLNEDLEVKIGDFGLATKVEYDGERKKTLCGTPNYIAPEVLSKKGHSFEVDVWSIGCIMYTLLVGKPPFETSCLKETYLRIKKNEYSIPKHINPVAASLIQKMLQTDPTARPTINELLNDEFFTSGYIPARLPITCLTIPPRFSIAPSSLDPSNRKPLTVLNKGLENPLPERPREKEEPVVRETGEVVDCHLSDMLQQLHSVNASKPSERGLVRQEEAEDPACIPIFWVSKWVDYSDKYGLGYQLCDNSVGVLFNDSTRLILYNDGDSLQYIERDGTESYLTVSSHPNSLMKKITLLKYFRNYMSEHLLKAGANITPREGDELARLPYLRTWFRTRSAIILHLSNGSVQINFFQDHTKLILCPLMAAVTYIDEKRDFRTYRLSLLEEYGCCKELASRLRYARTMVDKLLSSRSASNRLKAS
PKM2 activator = activators of human pyruvate kinase M2 | Potency, µM (highest dose often 57.5 µM), for inactives: at the highest dose activation, usual class: activators | hit rate 0.34% among 260,000 | purified PKM2, Kinase-Glo ATP luminescence, activation; response scale: 0% is enzyme alone, no compound; further: on the % scale 0 is the no-effect control and ±100 the full control effect; nearly all actives have a fitted effect of over 55% in size
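Kinase-Glo luminescence reports ATP generated from ADP (0.1 mM) and PEP (0.5 mM) by purified hPK-M2 after 1 h at room temperature, pH 7.2 imidazole buffer; intermediate enzyme activity allows detecting inhibitors and activators.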
Mito fusion act = blocks mitochondrial division or promotes mitochondrial fusion | hit rate 0.23% among 320,000 | S. cerevisiae fusion-defective mutant growth rescue, CellTiterGlo 48 h | Potency, µM (doses to about 46.1 µM), for inactives: at the highest dose growth rescue (activation), usual class: activators; further: % of control where 0% means no effect; nearly all actives have a fitted effect of over 45% in size
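Growth-rescue viability read-out: after 48 h at the non-permissive 37C in glycerol/ethanol YPEG, yeast mitochondrial fusion mutants are measured by CellTiterGlo luminescence; compounds (23 nl pinned per well) restoring growth score as division inhibitors or fusion activators.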
Numbers without * were called inactive; u = inconclusive; x = not tested or not shown; ! = repeats disagree; [ ] = remark or other dose. The call rests on the fitted dose curve; in most records, active means well fitted curve in the direction sought with a large enough effect; inconclusive means small, poorly fitted or top-dose-only effect, or another doubt; inactive means no such curve, though single readings can be large; an effect the other way counts as inactive or inconclusive. Potency means the concentration at half of the fitted maximal effect.

SMILES	VDR inh	GLS inhibitor	GCN5L2 inh	PLK1 PBD block	PKM2 activator	Mito fusion act
Cc1ccccc1C(=O)Nc1cc(S(=O)(=O)N2CCCCC2)ccc1N1CCN(C)CC1	8.2%	-1.6%	1.2%	5.97µM*	-11.9%	-0.4%
Cc1csc(NC(=O)c2ccco2)n1	1.6%	4.1%	-3.2%	-4.8%	-1.9%	-3.8%
O=C(N/N=C/c1cn(-c2cccs2)nc1-c1ccccc1)c1ccccc1Cl	-12.2%	0.3%	-11.5%	-0.8%	-2.9%	17.8µM*
O=C1NC(=S)S/C1=C\C=C\c1ccc([N+](=O)[O-])o1	16.0%	1.8%	-23.0%	21.2µM*	-10.6%	-19.6%
Cc1cc(C)c(OCC(=O)OCC(=O)N2CCCc3ccccc32)c(C)c1	10.6%	-4.8%	-10.7%	-9.5%	x	5.2%
CCOC(=O)c1ccc([N+](=O)[O-])c(CS(=O)(=O)c2ccc(Cl)cc2)c1	10.2%	-2.7%	-4.0%	1.1%	x	2.7%
CN(CC(=O)Nc1cccc(F)c1)C(=O)CSc1ccccc1F	-0.1%	-1.1%	-10.3%	23.8µM*	-4.8%	2.1%
CS(=O)(=O)c1cc(N2CCOCC2)ccc1CNC[C@H]1O[C@@H](n2cnc3c(=O)[nH]c(N)nc32)[C@H](O)[C@@H]1O	x	1.3%	x	-0.1%	x	x
C[C@H](CO)N1C[C@H](C)[C@@H](CN(C)S(=O)(=O)c2ccccc2)Oc2ccc(NS(=O)(=O)c3ccccc3)cc2C1=O	-0.7%	-0.7%	-0.5%	-24.3%	x	x
CCc1ccc([C@@H]2CC=C(C(=O)O)[C@H](c3ccc(Cl)cc3)N2S(=O)(=O)c2ccc(C)cc2)cc1	-27.7%	38.4%	u	u	x	-13.9%
O=C(O)CSc1nc(-c2ccc(Cl)cc2)nc2c1oc1ccccc12	-27.1%	-33.8%	-16.6%	u	-2.0%	8.91µM*
CCOC(=O)c1sc(=S)n(C)c1NC(=O)c1cccc(Br)c1	u	16.2%	-15.2%	10.6µM*	-4.9%	-8.1%
CC(CN1C(C)CCCC1C)OC(=O)c1ccc(F)cc1 (stereo not given)	-8.9%	15.1%	-24.0%	8.7%	x	-9.0%
CCn1cc(C(=O)NCc2ccc(C)o2)c2cc(OC)c(OC)cc2c1=O	-15.9%	-2.7%	-4.2%	-4.3%	14.1µM*	-2.5%
COc1cc(OC)cc(C(=O)NC2CCN(CC(=O)Nc3cccc4ccccc34)CC2)c1	14.9%	-1.3%	4.0%	-4.2%	1.2%	-18.3%
CN(CC(=O)NCC(=O)Nc1ccc(F)c(F)c1F)C1CCS(=O)(=O)C1 (stereo not given)	-2.9%	-2.8%	-1.8%	2.1%	x	-1.9%
Cc1nc2ccccn2c1-c1csc(NCc2ccco2)n1	-5.2%	0.7%	3.0%	-17.5%	0.6%	6.1%
Cc1ccc(-n2cnc3cc(NCc4cccs4)ccc32)cc1	-6.9%	7.5%	-6.3%	-10.1%	-8.2%	1.8%
CCOc1ccc(-c2csc(N)c2C(=O)OC)cc1	u	-13.4%	-6.6%	7.94µM*	-10.4%	6.8%
CCC1S/C(=N/N=C/c2cccs2)NC1=O (stereo not given)	-13.2%	-18.1%	-2.3%	-11.0%	2.2%	1.2%
CCCCC[C@@H]1C=C(C(=O)O)[C@H](c2ccc(Cl)c(Cl)c2)N1S(=O)(=O)c1ccc(C)cc1	u	1.6%	u	26.7µM*	x	x
COc1ccccc1OCC(O)CNCc1ccc2c(c1)OCO2 (stereo not given)	-28.1%	1.0%	1.0%	1.0%	-2.5%	1.0%
CCOc1ccc(NC(=O)C2Cc3ccccc3N2C(=O)c2ccccc2)cc1 (stereo not given)	5.3%	1.1%	23.4%	x	x	x
Cc1cccc2cc(CN(Cc3ccccc3)Cc3nnnn3Cc3ccccc3)c(=O)[nH]c12	-6.1%	x	x	x	x	x
COc1ccc(COC(=O)NC2CCN(S(=O)(=O)c3ccc(OC)cc3)CC2)cc1	1.4%	-29.0%	-9.4%	-6.1%	20µM*	2.7%
SMILES	VDR inh	GLS inhibitor	GCN5L2 inh	PLK1 PBD block	PKM2 activator	Mito fusion act
O=[N+]([O-])c1ccc2c(c1)ncn2CCc1ccccc1	-19.4%	-3.6%	-1.1%	-5.4%	7.08µM*	6.3%
CCCCCCCCCCCCCCCC(=O)OCC(COC(=O)CCCCCCCCCCCCCCC)OC(=O)CCCCCCCCCCCCCCC	6.9%	0.6%	-0.8%	x	x	x
O=C1NC(=S)NC1=Cc1ccc(O)cc1	16.0%	-6.1%	x	6.7%	x	x
Cc1ccc(C(=O)/C=C/c2ccc(Br)cc2)o1	u	5.2%	-2.3%	0.7%	-9.0%	0.9%
O=C(CC1CCCCC1)N=C1SC2CS(=O)(=O)CC2N1c1ccccc1 (stereo not given)	-14.1%	-0.9%	-9.0%	26.7µM*	x	1.1%
CC(=O)Nc1ccc(SCC(=O)N2CCN(S(=O)(=O)c3ccccc3)CC2)cc1	-13.8%	-2.5%	-3.5%	-16.4%	u	-6.6%
COc1ccc(S(=O)(=O)N2CCC(c3cc(-c4cccc5ccccc45)n[nH]3)CC2)cc1	6.0%	-6.7%	-8.8%	-3.0%	-6.4%	3.4%
c1ccc2c(c1)nnn2Cc1nnc2sc(-c3ccncc3)nn12	-12.5%	1.9%	-9.0%	31.6µM*	10.6%	3.1%
Cc1nc2n(c(=O)c1CCN1CCC(c3noc4cc(F)ccc34)CC1)CCC[C@@H]2O	x	-2.6%	x	x	x	x
COc1ccc(OC)c(C2=NS(=O)(=O)N(C)C(C(=O)Nc3ccc(F)cc3F)=C2)c1	u	4.2%	-9.4%	29.9µM*	-1.4%[0.46 µM]	20.9%
CCOCCCn1c(=N)c(C(N)=S)cc2c(=O)n3cccc(C)c3nc21	79.4µM*	u	-13.5%	u	12.9%	5.6%
COc1ccc(-c2ccc(C(=O)NCc3ccc(N(C)C)cc3)c3occc23)c(C)c1	x	32.5%	x	-4.6%	x	x
O=S(=O)(Nc1ncccn1)c1ccccc1	u	u	-5.2%	23.8µM*	3.8%[11.5 µM]	1.3%
O=c1/c(=C/c2ccc(O)c([N+](=O)[O-])c2)sc2nc3ccccc3n12	16.6%	0.0%	-2.5%	u	-9.7%	11.8%
COC(=O)c1ccc(-c2ccc(/C=N/NC(=O)CC3(C)OCCCO3)o2)cc1	-8.8%	u	-16.6%	-3.1%	24.8%	-2.4%
O=C(CCN1C(=O)COc2ccccc21)NCc1cccs1	-7.2%	12.0%	-3.5%	23.8µM*	0.6%	1.4%
O=C(CCCOc1ccc(Cl)cc1Cl)N/N=C/c1cccc([N+](=O)[O-])c1	-0.5%	-0.9%	24.1%	26.7µM*	3.8%	-1.2%
COc1cccc(C2CC(c3ccccc3OC)n3ncnc3N2)c1 (stereo not given)	-9.1%	1.0%	-10.6%	-4.4%	-1.1%	1.2%
CC(=O)c1c(C)nn(CCC(=O)O)c1C	u	u	1.1%	15µM*	-1.3%	-0.4%
